Results on six compounds are retold here after PubChem BioAssay (EPA / NIEHS).

Active and inactive are the calls of the source. The calls were made as follows: active = hit-call score of the fitted dose curve at least 0.9, where 1 is the maximum; inactive = score below 0.9.

Experiment [1] is described as follows: ATG_GRE_CIS: Attagene CIS-FACTORIAL HepG2 Assay for human Glucocorticoid Response Elements (GRE) (AID 2282947). The note with it: HepG2 GRE cis-reporter, Attagene multiplex mRNA; actives raise or lower the signal. The essentials:
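Endogenous transcription factor activity is read through cis-element reporter constructs transiently transfected into HepG2 cells. After 24 h treatment, labelled RT-PCR products are resolved by capillary electrophoresis; DMSO sets baseline for bidirectional curve fitting.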

A short description of experiment [2]: ATG_M_32_CIS: Attagene CIS-FACTORIAL HepG2 Assay for M32 Transcription Factor (Internal Marker) (AID 2282949).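 Also: background control marker of the multiplexed CIS panel rather than a real target.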 The conditions noted are these: HepG2 Attagene cis-factorial M32 reporter, mRNA; actives raise or lower the signal. The essentials:
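Internal background marker read-out: RT-PCR/capillary electrophoresis fluorescence of reporter transcripts from transiently transfected HepG2 cells after 24 h chemical exposure. Activity fitted bidirectionally relative to DMSO negative control.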

Experiment [3] can be described thus: ATG_M_06_CIS: Attagene CIS-FACTORIAL HepG2 Assay for M06 Transcription Factor (Internal Marker) (AID 2282950). The note with it: HepG2 Attagene CIS-FACTORIAL M06 internal marker reporter; actives raise or lower the signal. The essentials:
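Internal background marker within multiplexed cis-reporter HepG2 system. Cells transiently transfected, dosed 24 h; reporter mRNA measured by RT-PCR, HpaI digestion and capillary electrophoresis. Bidirectional fit relative to DMSO.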

Experiment [4] deals with Hypoxia-inducible factor 1-alpha (Homo sapiens) (UniProt Q16665). Briefly: ATG_HIF1a_CIS: Attagene CIS-FACTORIAL HepG2 Assay for human Hypoxia Inducible Factor 1 (HIF1A) (AID 2282951). The note with it: HepG2 Attagene cis-factorial HIF1a reporter transcription; actives raise or lower the signal. The essentials:
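RT-PCR/capillary electrophoresis fluorescence readout of reporter transcripts from endogenous-TF-driven cis elements in transfected HepG2 cells, 24 h exposure; activity fitted in both directions against DMSO controls.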

Experiment [5] addresses Hepatocyte nuclear factor 6 (Homo sapiens) (UniProt Q9UBC0). The experiment is described as follows: ATG_HNF6_CIS: Attagene CIS-FACTORIAL HepG2 Assay for human Hepatocyte Nuclear Factor 6 (HNF6) (AID 2282952). The note with it: HepG2 Attagene cis-factorial HNF6 reporter transcription; actives raise or lower the signal. The essentials: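 Multiplexed mRNA reporter assay in transfected HepG2; 24 h dosing; RT-PCR plus capillary electrophoresis fluorescence; DMSO-referenced bidirectional curve fitting.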

In experiment [6] the target is Heat shock factor protein 1 (Homo sapiens) (UniProt Q00613). The experiment is described as follows: ATG_HSE_CIS: Attagene CIS-FACTORIAL HepG2 Assay for human Heat Shock Transcription Factor 1 (HSE) (AID 2282953). The conditions noted are these: HepG2 HSE cis-reporter, Attagene RNA transcription; actives raise or lower the signal. The essentials: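 HepG2 cells transfected with cis-promoter reporter units sensing endogenous transcription factor activity; reporter mRNA quantified 24 h post-dose by RT-PCR and capillary electrophoresis of 6-FAM-labelled products. Bidirectional fitting against DMSO.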

Experiment [7] can be described thus: ATG_MRE_CIS: Attagene CIS-FACTORIAL HepG2 Assay for human Metal Responsive Element (MRE) (AID 2282954). The conditions noted are these: HepG2 MRE cis-reporter transcription, Attagene multiplex; actives raise or lower the signal. The essentials: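 Fluorescent reporter fragments separated by capillary electrophoresis give mRNA induction for the MRE unit after 24 h treatment of transfected HepG2 cells. Endogenous transcription-factor activity is read; DMSO serves as negative control and baseline.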

A short description of experiment [8]: ATG_PBREM_CIS: Attagene CIS-FACTORIAL HepG2 Assay for human Phenobarbital-responsive Enhancer Module (PBREM) (AID 2282955). The note with it: HepG2 PBREM cis-reporter, Attagene multiplexed transcription; actives raise or lower the signal. The essentials: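 Reporter mRNA read by RT-PCR, 6-FAM primer extension, HpaI digestion and capillary electrophoresis. Transfected HepG2 cells, 24 h compound exposure. Gain or loss of signal fitted bidirectionally relative to DMSO baseline.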

Experiment [9] addresses Paired box protein Pax-6 (Homo sapiens) (UniProt P26367). The experiment is described as follows: ATG_Pax6_CIS: Attagene CIS-FACTORIAL HepG2 Assay for human Paired Box 6 (PAX6) (AID 2282956). The note with it: HepG2 CIS-FACTORIAL PAX6 reporter transcription, RNA readout; actives raise or lower the signal. The essentials: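 Multiplexed cis-reporter HepG2 system; 24 h treatment; reporter mRNA read by RT-PCR/CE fluorescence; bidirectional fit vs DMSO.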

Experiment [10] is described as follows: ATG_PXRE_CIS: Attagene CIS-FACTORIAL HepG2 Assay for human Pregnane X Receptor Element (PXRE) (AID 2282957). The conditions noted are these: HepG2 Attagene CIS-FACTORIAL PXRE reporter, mRNA; actives raise or lower the signal. The essentials:
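Cells: HepG2, transiently transfected reporter units under cis promoter control. Exposure: 24 h. Detection: reporter mRNA via RT-PCR/CE fluorescence; bidirectional fitting, DMSO-referenced.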

A short description of experiment [11]: ATG_RORE_CIS: Attagene CIS-FACTORIAL HepG2 Assay for human RAR-related Orphan Receptor Element (RORE) (AID 2282959). The conditions noted are these: HepG2 Attagene cis-factorial RORE reporter, mRNA; actives raise or lower the signal. The essentials:
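Readout: fluorescent reporter mRNA by RT-PCR plus capillary electrophoresis, 24 h after dosing transfected HepG2 cells. Endogenous transcription factor activity on a cis promoter element is measured. Gain or loss of signal fitted against DMSO.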

Experiment [12] can be described thus: ATG_Sox_CIS: Attagene CIS-FACTORIAL HepG2 Assay for human SRY-box transcription factor (SOX) (AID 2282960). The note with it: HepG2 Attagene cis-factorial SOX reporter, mRNA; actives raise or lower the signal. The essentials:
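Read-out: fluorescent RT-PCR products of SOX1-linked reporter transcripts resolved by capillary electrophoresis, fitted bidirectionally against DMSO. Transiently transfected HepG2 cells, 24 h after chemical exposure, endogenous transcription factor activity.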

Experiment [13] has as its target Transcription factor Sp1 (Homo sapiens) (UniProt P08047). Briefly: ATG_Sp1_CIS: Attagene CIS-FACTORIAL HepG2 Assay for human Specificity Protein 1 (Sp1) (AID 2282961). The note with it: HepG2 Sp1 cis-reporter transcription, actives raise or lower the signal. The essentials:
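Read-out: fluorescence of 6-FAM-labeled, HpaI-digested RT-PCR products separated by capillary electrophoresis. HepG2 cells carried transfected cis-element reporter units and were exposed to chemicals for 24 h; gain or loss of signal fitted relative to DMSO.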

Experiment [14] in a line: ATG_SREBP_CIS: Attagene CIS-FACTORIAL HepG2 Assay for human Sterol Regulatory Element Binding (SREBP) (AID 2282962). The note with it: HepG2 Attagene cis-factorial SREBP reporter, mRNA; actives raise or lower the signal. The essentials: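 mRNA induction of transfected cis-promoter reporters in HepG2 cells, 24 h post-dose. Detection: RT-PCR with 6-FAM-labelled products, HpaI digest, capillary electrophoresis. DMSO served as negative control and baseline.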

In experiment [15] the target is Signal transducer and activator of transcription 3 (Homo sapiens) (UniProt P40763). Briefly: ATG_STAT3_CIS: Attagene CIS-FACTORIAL HepG2 Assay for human Signal Transducer and Activator of Transcription 3 (STAT3) (AID 2282963). The conditions noted are these: HepG2, Attagene cis-factorial STAT3 reporter transcription; actives raise or lower the signal. The essentials: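 Values derive from bidirectional fits relative to DMSO of reporter mRNA levels, measured by RT-PCR with capillary electrophoresis, in HepG2 cells carrying transiently transfected cis-regulated reporter units and exposed 24 h.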

A short description of experiment [16]: ATG_TA_CIS: Attagene CIS-FACTORIAL HepG2 Assay for human TA Basal Promoter (AID 2282964). The note with it: HepG2 Attagene CIS-factorial TA basal promoter reporter; actives raise or lower the signal. The essentials:
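HepG2 cells transiently transfected with multiple reporter units under cis promoter elements, reporting endogenous transcription factor activity; this endpoint tracks the TA basal promoter as background control. Reporter mRNA after 24 h dosing measured by RT-PCR/capillary electrophoresis; bidirectional fits versus DMSO.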

A short description of experiment [17]: ATG_ISRE_CIS: Attagene CIS-FACTORIAL HepG2 Assay for human Interferon Regulatory Factor 1 (IRF1) binding to an Interferon-Stimulated Response Element (ISRE) (AID 2282948). The note with it: HepG2 ISRE cis-reporter (Attagene), mRNA transcription readout; actives raise or lower the signal. The essentials:
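Cell-based cis-reporter assay; HepG2; 24 h exposure; reporter mRNA by RT-PCR plus capillary electrophoresis fluorescence; activity in either direction scored relative to DMSO.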

A short description of experiment [18]: ATG_PPRE_CIS: Attagene CIS-FACTORIAL HepG2 Assay for human Peroxisome Proliferator-activated Response Element (PPRE) (AID 2282958). The note with it: HepG2 PPRE cis-element reporter, Attagene transcription factor profiling; actives raise or lower the signal. The essentials: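 Read-out: fluorescent reporter mRNA fragments resolved by capillary electrophoresis after RT-PCR. HepG2 cells carried transiently transfected PPRE-driven cis reporter constructs and were dosed for 24 h; gain or loss of signal fitted relative to DMSO.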

Experiment [19] is described as follows: ATG_TCF_b_cat_CIS: Attagene CIS-FACTORIAL HepG2 Assay for human T-Cell-Factor with beta-catenin (TCF/b-cat) (AID 2282965). The conditions noted are these: HepG2 TCF/beta-catenin cis-reporter transcription, actives raise or lower the signal. The essentials: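 HepG2, transient MRTU transfection, cis-element-driven reporters (endogenous TFs). 24 h compound exposure. Readout: reporter mRNA by RT-PCR + 6-FAM primer extension, HpaI digest, capillary electrophoresis. Gain/loss fit vs DMSO baseline.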

Chain of Transcription factor Sp1 (Homo sapiens) (P08047 whole entry, looked up): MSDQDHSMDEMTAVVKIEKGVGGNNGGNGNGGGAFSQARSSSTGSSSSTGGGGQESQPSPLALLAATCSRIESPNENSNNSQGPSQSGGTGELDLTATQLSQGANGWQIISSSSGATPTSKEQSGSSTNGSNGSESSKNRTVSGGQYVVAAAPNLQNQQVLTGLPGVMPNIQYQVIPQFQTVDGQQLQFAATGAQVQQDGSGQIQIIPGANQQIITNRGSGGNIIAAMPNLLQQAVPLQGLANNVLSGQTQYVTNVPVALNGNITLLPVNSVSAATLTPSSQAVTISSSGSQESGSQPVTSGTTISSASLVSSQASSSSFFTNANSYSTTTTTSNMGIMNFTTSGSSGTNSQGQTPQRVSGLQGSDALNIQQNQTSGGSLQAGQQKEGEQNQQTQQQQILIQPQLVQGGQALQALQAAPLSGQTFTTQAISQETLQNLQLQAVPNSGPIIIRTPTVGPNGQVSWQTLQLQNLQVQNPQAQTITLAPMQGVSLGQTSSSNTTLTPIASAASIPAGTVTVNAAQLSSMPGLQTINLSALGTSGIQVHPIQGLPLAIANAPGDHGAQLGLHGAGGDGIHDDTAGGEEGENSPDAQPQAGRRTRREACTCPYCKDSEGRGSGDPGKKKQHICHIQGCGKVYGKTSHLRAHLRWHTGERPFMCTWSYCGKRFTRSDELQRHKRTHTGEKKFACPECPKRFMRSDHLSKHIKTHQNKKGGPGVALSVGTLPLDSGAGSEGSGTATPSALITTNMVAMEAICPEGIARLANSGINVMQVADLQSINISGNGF
Chain of Paired box protein Pax-6 (Homo sapiens) (P26367 whole entry, looked up): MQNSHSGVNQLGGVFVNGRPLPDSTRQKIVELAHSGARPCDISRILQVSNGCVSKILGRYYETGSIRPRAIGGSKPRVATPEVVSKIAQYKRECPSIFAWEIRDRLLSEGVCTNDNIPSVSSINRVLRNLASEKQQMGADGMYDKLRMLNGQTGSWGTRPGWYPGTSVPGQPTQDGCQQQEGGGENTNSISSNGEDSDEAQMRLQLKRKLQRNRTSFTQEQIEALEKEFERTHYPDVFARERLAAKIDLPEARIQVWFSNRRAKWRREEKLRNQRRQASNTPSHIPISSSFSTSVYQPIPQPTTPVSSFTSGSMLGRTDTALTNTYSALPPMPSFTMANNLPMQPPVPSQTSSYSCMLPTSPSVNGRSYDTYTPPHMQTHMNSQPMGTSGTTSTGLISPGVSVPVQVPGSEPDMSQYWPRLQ
Chain of Heat shock factor protein 1 (Homo sapiens) (Q00613 whole entry, looked up): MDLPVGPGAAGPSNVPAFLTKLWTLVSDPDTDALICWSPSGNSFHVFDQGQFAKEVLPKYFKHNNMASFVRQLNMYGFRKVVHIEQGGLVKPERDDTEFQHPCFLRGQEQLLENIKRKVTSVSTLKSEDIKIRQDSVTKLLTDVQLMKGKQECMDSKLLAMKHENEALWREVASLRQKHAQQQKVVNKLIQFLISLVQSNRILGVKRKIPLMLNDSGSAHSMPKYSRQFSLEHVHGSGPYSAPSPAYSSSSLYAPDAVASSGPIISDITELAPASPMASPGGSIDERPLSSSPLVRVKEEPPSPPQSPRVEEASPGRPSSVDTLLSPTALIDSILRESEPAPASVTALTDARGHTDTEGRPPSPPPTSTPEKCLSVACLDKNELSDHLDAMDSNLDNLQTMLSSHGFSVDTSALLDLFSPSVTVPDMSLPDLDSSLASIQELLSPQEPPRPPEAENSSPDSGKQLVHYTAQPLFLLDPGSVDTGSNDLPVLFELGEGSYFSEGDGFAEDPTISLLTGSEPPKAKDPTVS
Chain of Hepatocyte nuclear factor 6 (Homo sapiens) (Q9UBC0 whole entry, looked up): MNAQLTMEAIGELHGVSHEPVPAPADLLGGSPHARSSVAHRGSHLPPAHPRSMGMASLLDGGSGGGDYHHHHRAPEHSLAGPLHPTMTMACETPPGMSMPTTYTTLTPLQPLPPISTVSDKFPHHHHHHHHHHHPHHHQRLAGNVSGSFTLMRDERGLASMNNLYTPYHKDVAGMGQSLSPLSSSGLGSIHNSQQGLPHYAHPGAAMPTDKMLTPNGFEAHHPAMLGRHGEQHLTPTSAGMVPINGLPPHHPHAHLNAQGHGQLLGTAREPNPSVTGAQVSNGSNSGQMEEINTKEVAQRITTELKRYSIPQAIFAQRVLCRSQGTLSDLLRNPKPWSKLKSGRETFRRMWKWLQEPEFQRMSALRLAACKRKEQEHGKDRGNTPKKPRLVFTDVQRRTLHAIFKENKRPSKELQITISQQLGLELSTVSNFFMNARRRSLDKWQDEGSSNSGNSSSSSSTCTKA
Chain of Signal transducer and activator of transcription 3 (Homo sapiens) (P40763 whole entry, looked up): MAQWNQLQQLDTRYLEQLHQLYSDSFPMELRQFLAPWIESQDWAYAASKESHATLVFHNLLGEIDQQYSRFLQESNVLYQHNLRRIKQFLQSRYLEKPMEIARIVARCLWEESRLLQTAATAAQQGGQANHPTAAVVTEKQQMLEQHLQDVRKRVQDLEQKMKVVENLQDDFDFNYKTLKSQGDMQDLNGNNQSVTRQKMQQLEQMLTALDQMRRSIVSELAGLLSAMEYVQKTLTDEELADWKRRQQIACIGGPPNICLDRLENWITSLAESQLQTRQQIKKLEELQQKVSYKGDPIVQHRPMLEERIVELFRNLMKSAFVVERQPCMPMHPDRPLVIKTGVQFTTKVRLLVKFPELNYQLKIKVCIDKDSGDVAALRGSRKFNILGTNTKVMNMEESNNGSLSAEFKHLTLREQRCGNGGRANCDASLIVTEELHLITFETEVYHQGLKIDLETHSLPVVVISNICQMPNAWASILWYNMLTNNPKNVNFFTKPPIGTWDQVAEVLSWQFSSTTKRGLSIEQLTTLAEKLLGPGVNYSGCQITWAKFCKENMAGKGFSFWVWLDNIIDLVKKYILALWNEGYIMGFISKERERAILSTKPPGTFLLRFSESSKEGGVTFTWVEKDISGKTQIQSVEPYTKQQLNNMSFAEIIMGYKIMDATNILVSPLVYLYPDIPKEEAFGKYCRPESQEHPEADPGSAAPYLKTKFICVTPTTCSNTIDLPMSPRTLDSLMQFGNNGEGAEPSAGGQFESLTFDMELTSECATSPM
Chain of Hypoxia-inducible factor 1-alpha (Homo sapiens) (Q16665 whole entry, looked up): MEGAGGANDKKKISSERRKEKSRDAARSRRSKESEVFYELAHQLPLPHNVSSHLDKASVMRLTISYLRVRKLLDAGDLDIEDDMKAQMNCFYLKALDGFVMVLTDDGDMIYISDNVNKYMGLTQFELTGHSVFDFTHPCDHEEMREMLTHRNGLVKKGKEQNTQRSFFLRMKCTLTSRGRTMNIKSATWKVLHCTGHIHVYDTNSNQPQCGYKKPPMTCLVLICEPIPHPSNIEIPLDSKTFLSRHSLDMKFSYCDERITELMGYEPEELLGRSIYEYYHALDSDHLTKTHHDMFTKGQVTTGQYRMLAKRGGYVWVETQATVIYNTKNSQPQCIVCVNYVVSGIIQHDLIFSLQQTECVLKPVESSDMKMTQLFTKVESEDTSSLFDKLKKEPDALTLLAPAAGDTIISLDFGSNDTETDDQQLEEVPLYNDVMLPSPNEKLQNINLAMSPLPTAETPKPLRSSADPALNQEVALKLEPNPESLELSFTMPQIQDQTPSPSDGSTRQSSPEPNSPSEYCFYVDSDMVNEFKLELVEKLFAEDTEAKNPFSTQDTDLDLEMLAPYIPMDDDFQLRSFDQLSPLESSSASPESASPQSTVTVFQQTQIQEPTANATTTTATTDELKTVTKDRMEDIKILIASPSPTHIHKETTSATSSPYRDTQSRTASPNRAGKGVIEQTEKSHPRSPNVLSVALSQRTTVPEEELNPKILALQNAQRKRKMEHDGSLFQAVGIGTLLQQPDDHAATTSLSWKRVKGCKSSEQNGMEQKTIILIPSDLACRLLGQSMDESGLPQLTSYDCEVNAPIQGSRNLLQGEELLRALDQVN

`CC(C)C1CCC(O)CC1` (centres undefined): the call in experiment [1], in [2], in experiment [3], in [4], in experiment [5] and in [6] was inactive. Besides, the result in experiment [7], in [8], in experiment [9], in [10], in experiment [11] and in experiment [12] was inactive. For the same compound, the result in [13], in experiment [14], in experiment [15] and in experiment [16] was inactive.

By AC50 is commonly meant the concentration giving half of the maximal activity seen. In the case of `CC(=O)C(=O)O`, the compound was classed as inactive in [17], in experiment [2], in [3], in experiment [5], in experiment [6] and in experiment [7]. For the same compound, the call in experiment [9], in [10], in experiment [18], in experiment [11], in experiment [12] and in [13] was inactive. The compound was classed as inactive in experiment [14], in [15], in experiment [16] and in experiment [19]. In addition, the AC50 in experiment [4] is 33.9 µM (active).

In the case of `C=O`, the compound was classed as inactive in [17], in [2], in experiment [3], in experiment [4], in experiment [5] and in experiment [6]. Further, the call in experiment [7], in [8], in experiment [9], in experiment [12], in experiment [13] and in experiment [14] was inactive. The compound was classed as inactive in [15], in [16] and in experiment [19]. Moreover, the AC50 in [10] is 27.7 µM (active).

Take `Nc1cc(Cl)c(O)c(Cl)c1`: the call in experiment [1], in experiment [2], in [3], in [4], in [5] and in experiment [12] was inactive. Moreover, the call in experiment [15] and in [16] was inactive. The AC50 in experiment [6] was 142 µM (active); in experiment [7], 79 µM (active); in experiment [8] it was 84.9 µM (active); in [9] it was 136 µM (active); in [10], 24.8 µM (active); in experiment [11] it was 60.2 µM (active). Also, the AC50 was 130 µM (active) in experiment [14] and 64.2 µM (active) in experiment [19].

`Fc1c(F)c(F)c(Br)c(F)c1F`: the compound was called inactive in experiment [17], in experiment [2], in experiment [3], in [4], in [5] and in experiment [6]. Besides, the outcome in experiment [7], in experiment [8], in experiment [9], in [18], in experiment [12] and in experiment [13] was inactive. Besides, the call in experiment [14], in [15], in experiment [16] and in experiment [19] was inactive. For the same compound, the AC50 in experiment [10] is 46.5 µM (active).

Consider `CCn1c2ccccc2c2cc(N)ccc21`, for which the outcome in [17], in experiment [2], in [3], in [4], in experiment [5] and in experiment [6] was inactive. Further, the compound was called inactive in experiment [7], in experiment [9], in experiment [12], in [13], in experiment [15] and in experiment [16]. For the same compound, in experiment [19], the outcome was inactive. For the same compound, the AC50 in experiment [8] is 37 µM (active); in experiment [10] it was 3.35 µM (active); in experiment [11], 67.9 µM (active); in experiment [14], 27.3 µM (active).
